Here are results for 66 compounds from ChEMBL document CHEMBL4513216, “Probing the Open Global Health Chemical Diversity Library for Multistage-Active Starting Points for Next-Generation Antimalarials” (ACS Infect Dis, 2020).

Among all 68,000 compounds or so, about 2,700 (4%) showed an effect of 50% or more. This is one part of a sample in which strong results are shown more often than they occur.

The assay concerns Plasmodium berghei. As to the kind of experiment: Screen against P. berghei liver stage (PbLuc), transformed with Luciferase, at 2uM. It is filed as functional, HepG2. The conditions noted are these: tested at 2 uM.
Consider `Cc1cc(C)nc(C2(C)CCCN2CCO)n1` (stereo unspecified), for which the INHIBITION is -8.85%.

With `Cn1nc(CC(C)(C)C)cc1NC(=O)c1ccc2[nH]nnc2c1`, the INHIBITION was 16.95%.

For the compound `COCCC1(CNC(=O)NCC2CCC2)CCC1`, the INHIBITION is 29.43%.

As for `CN(C)C1CCN(C(=O)c2cc(-c3ccn(C)n3)n3ccccc23)CC1`, the INHIBITION is -40.37%.

In the case of `c1cnc(N2CCC(c3nccn3CC3CC3)CC2)nc1`, the INHIBITION is recorded as 18.81%.

As for `Nc1ncc(-c2ccc(Cl)cc2)c(C2CCCNC2)n1` (stereo unspecified), the INHIBITION was 37.63%.

Turning to `COCc1cccc(C(=O)N2CCCN(C(=O)OCC(C)C)CC2)c1`, the INHIBITION amounted to 29.19%.

With `COCCCN1CC2(CCC1=O)CCN(Cc1cc(C)no1)CC2`, the INHIBITION worked out at -7.23%.

On to `Cn1c2ncccc2c(=O)n1CC(=O)NCCc1c(F)cccc1F`, for which the INHIBITION is -0.83%.

On to `CCS(=O)(=O)N1C[C@H]2CN(c3cnn(C)c3)C(=O)[C@H]2C1`, for which the INHIBITION is listed as -33.15%.

`COCCN(Cc1ccoc1)C(=O)CSc1ccc(F)cc1`: the INHIBITION is reported as 12.7%.

For the compound `Cc1ccc2c(c1)C(=O)NCC1(CCN(C(=O)c3sccc3C)CC1)O2`, the INHIBITION was found to be 46.15%.

Take `NS(=O)(=O)N1CCc2ccc(NC(=O)Cc3ccc(F)cc3)cc21`: the INHIBITION is 1.22%.

Regarding `CC(=O)N(C)Cc1ccccc1NCc1c(C)noc1C`, the INHIBITION is on record as 47.68%.

For the compound `CN1CCC(c2cccc(-c3cccc(C(=O)O)c3)n2)CC1`, the INHIBITION was found to be -14.73%.

For `CC(C)COC(C)C(=O)N1CCCCC1` (stereo unspecified), the INHIBITION was found to be 30.68%.

With `COC(=O)Cn1c(=O)[nH]c2cn(-c3ccc(F)cc3)c(=O)n21`, the INHIBITION is reported as -3.97%.

Turning to `CC(C)OCCCN(CC(=O)N1CCNCC1)C(=O)c1ccc(F)cc1`, the INHIBITION is given as -20.36%.

On to `CCCc1n[nH]c(C2CN(C(=O)c3cc(F)ccc3OC)CCO2)n1` (stereo unspecified), for which the INHIBITION came to -29.94%.

As to `CN(C)S(=O)(=O)N1CCCCCC1c1cc(-c2ccc(F)cc2)no1` (stereo unspecified), the INHIBITION was found to be 6.64%.

On to `NC(=O)COc1ccc(C(=O)N2CCCC(n3ccnc3)C2)cc1` (stereo unspecified), for which the INHIBITION was -10.05%.

For `CN(Cc1ccccc1-n1cccn1)c1nc(N)nc2c1CCNCC2`, the INHIBITION is recorded as 5.86%.

On to `CCc1ccc(-c2cn3c(C(=O)NCC(C)C(=O)NC)csc3n2)cc1` (stereo unspecified), for which the INHIBITION stood at 8.54%.

Consider `CCC(CCN)n1ccc(C(F)(F)F)n1` (stereo unspecified), for which the INHIBITION is -31.71%.

With `COc1cccc2c1OCC(C(=O)NCCCn1nc(C)c(Cl)c1C)C2` (stereo unspecified), the INHIBITION turned out to be 50.59%.

Regarding `OC(CN1CCOCC1)c1ccc(Br)cc1` (stereo unspecified), the INHIBITION is 36.23%.

Take `COC(=O)c1cccc2nc([C@H]3CCN(Cc4ccccc4F)C3)oc12`: the INHIBITION is listed as 52.36%.

Consider `CC1CCN(C(=O)[C@@H]2CC[C@@H]3[C@@H](CCN3c3ncc(F)cn3)O2)CC1`, for which the INHIBITION turned out to be 3.63%.

Turning to `COC1CCN(CCNc2ncc(Br)cc2C)CC1`, the INHIBITION was -4.26%.

In the case of `COc1ccccc1OC1(C(=O)O)CCN(c2nccnc2C)CC1`, the INHIBITION is 1.34%.

For `Cc1cc(NCc2cc3n(n2)CCCN(S(C)(=O)=O)C3)ncn1`, the INHIBITION was -14.84%.

`CN1CCN(CC2CC2)C(=O)c2cnc(N3CCC(CO)CC3)nc21`: the INHIBITION was -13.87%.

With `Cc1cccc(-c2ccc(C(=O)NCC3CCCO3)c(=O)[nH]2)c1` (stereo unspecified), the INHIBITION turned out to be 57.77%.

Regarding `COc1cc(N2CCC3(CCCN(C(=O)c4cccnc4)C3)C2)ncn1` (stereo unspecified), the INHIBITION is -15.29%.

With `CC(=O)N1CCN([C@@H]2CCC[C@@H](NC(=O)c3cccnc3)[C@H]2O)CC1`, the INHIBITION was 20.44%.

In the case of `Cc1ccc(CNC(=O)N(Cc2ccccc2F)C2CC2)cn1`, the INHIBITION worked out at 70.41%.

Consider `Cn1cccc1C(=O)NCc1cn2c(n1)CN(Cc1ccccn1)CC2`, for which the INHIBITION was 20.43%.

For the compound `Cn1ccnc1C(=O)N1CCOC(Cc2ccccc2Cl)C1` (stereo unspecified), the INHIBITION worked out at 61.99%.

For `CCNC(=O)N1CCc2ccc(NC(=O)NCCOCC)cc21`, the INHIBITION was determined as 10.1%.

With `CCc1nc(CN2CCOC(Cn3cncn3)C2)no1` (stereo unspecified), the INHIBITION is on record as 55.7%.

As to `CCn1nc(C)c(NC(=O)CCn2ncc3cc(C)ccc32)c1C`, the INHIBITION is 24.79%.

In the case of `CC(c1nc(C(C)(C)C)no1)S(=O)(=O)CC(=O)N1CCCC1` (stereo unspecified), the INHIBITION stood at -3.22%.

As to `CN(CCC#N)C(=O)CN(C1CC1)C1CCc2ccccc21` (stereo unspecified), the INHIBITION was 63.73%.

For the compound `CCc1n[nH]c(SCC(=O)N2CCc3[nH]nc(C4CCC4)c3C2)n1`, the INHIBITION is 23.45%.

Turning to `CCn1nccc1CNC(=O)C1CCCCC1`, the INHIBITION is -39.57%.

Turning to `COc1ccccc1C1CCN(c2ccc3cc[nH]c3n2)CC1`, the INHIBITION worked out at 76.27%.

Consider `CCc1ccc(C(=O)N2CCN(CC(C)O)CC2)o1` (stereo unspecified), for which the INHIBITION was found to be 54.85%.

As for `CN(C)CC(=O)N1Cc2nc(C(=O)NCc3ccncc3)oc2C1`, the INHIBITION is on record as 52.08%.

For the compound `CC(=O)N1CCCC2(CCN(c3nncs3)C2)C1` (stereo unspecified), the INHIBITION was 19.58%.

As to `Cc1ncsc1CCN(C)C(=O)CN1CCCCC1=O`, the INHIBITION was 17.2%.

Take `Cn1ccnc1CN1CCC2(CC1)CN(c1cncnc1)C(=O)CO2`: the INHIBITION was 7.71%.

Regarding `O=C(O)[C@]12CCCN(CC3CCOC3)C[C@H]1CN(c1ncccn1)C2` (stereo partly specified), the INHIBITION is given as 13.16%.

Take `CC(C)Nc1cc(N2CCC(n3cc(CCO)nn3)CC2)ncn1`: the INHIBITION came to 69.71%.

Turning to `CCCNC(=O)C(C)Oc1ccc(F)cc1` (stereo unspecified), the INHIBITION was 23.68%.

For the compound `O=C(c1cncs1)N1CCOCC(Cc2ccccn2)C1` (stereo unspecified), the INHIBITION was -11.3%.

With `c1csc(-c2noc(C3CNC3)n2)c1`, the INHIBITION is reported as 5.98%.

With `Cc1nsc(C(=O)NCCc2cccs2)n1`, the INHIBITION worked out at 55.25%.

Take `CC(C)COCCCNC(=O)c1cccnc1N1CCOCC1`: the INHIBITION is -32.12%.

As for `Cc1cnn(CC2CCCCN2C(=O)c2ccccc2-n2cccn2)c1` (stereo unspecified), the INHIBITION was 37.68%.

On to `c1ccc(NC[C@@H]2CCC[C@@H]3CN(Cc4csnn4)C[C@@H]32)nc1`, for which the INHIBITION is reported as 24.51%.

Turning to `O=C(NC1CC1)[C@@H]1CCO[C@@H]2CCN(CC3CCC3)C[C@H]21`, the INHIBITION was found to be 9.98%.

As to `Cc1ccc(F)cc1S(=O)(=O)NCc1cccc(C(=O)N2CCCC2)c1`, the INHIBITION is 33.8%.

As to `N#Cc1cc(CSCCN2CCOCC2)ccc1F`, the INHIBITION is 39.71%.

Consider `CCN(CC1CCCO1)C(=O)Nc1cc(OC)c(OC)cc1C` (stereo unspecified), for which the INHIBITION came out at -19.76%.

Regarding `Cc1cccc(C(=O)NCc2ccc(N3CCCCCC3)nc2)n1`, the INHIBITION came to -26.87%.

For `Cc1c(NC(=O)c2cnc[nH]2)cccc1C(=O)NC(C)(C)C`, the INHIBITION was 5.41%.
